From ChEMBL document CHEMBL4513216, “Probing the Open Global Health Chemical Diversity Library for Multistage-Active Starting Points for Next-Generation Antimalarials” (ACS Infect Dis, 2020) come the findings set out here.

Screen size: about 69,000 compounds; about 8,600 (12%) showed an effect of 50% or more. For the sample, strong results were picked, then their nearest neighbours and some compounds at random.

The subject of the test is Plasmodium berghei. Put plainly: Screen against P. berghei liver stage (PbLuc), transformed with Luciferase, at 10uM. The class given is functional, HepG2. The settings on record: tested at 10 uM.
As to `CSCCC(=O)N1CCCC(n2ccnc2)C1` (centres undefined), the INHIBITION is -6.14%. The same measure for `Cn1nc(C(=O)N2CCOCC2)cc1C(=O)Nc1ccc(Cl)cc1Cl`: -8.66%. The result for `Cc1ccc(N2CCCN(CC3CC3)C(C(C)C)C2)nn1` (centres undefined) reads 23%; that for `Cc1nc(CN(C)Cc2cc3c(cc2OC(F)F)OCO3)oc1C`, 11.3%. The same measure for `CSCCc1c(-c2ccccc2)ncn1CC(C)(C)N1CCOCC1`: 69.3%; for `Cc1cccc(CN2CCC3(CCCN(Cc4cnn(C)c4)C3)C2)n1` (centres undefined): 64.7%. For `CC(C)S(=O)(=O)N1C[C@@H](c2ccccc2)[C@H]2[C@H]1CCCCCN2C`, the INHIBITION is listed as 16.5%. The result for `CNCc1ccc([C@@H]2CN(C(C)=O)C[C@H]2C(N)=O)cc1` reads -2.46%. The same measure for `COc1ccnc(N2CCCN(c3nc(C4CC4)ns3)CC2)n1`: 77.6%; for `Cc1ncnc2c1CCN(C(=O)Cc1cccc(F)c1)CC2`: 36.4%. The result for `COc1ccc(CCNC(=O)c2ccc(=O)n(C)c2)c(Cl)c1` reads 1.74%; that for `COc1ncc(CN2CCCC(c3[nH]ncc3S(C)(=O)=O)C2)cn1` (centres undefined), 7.05%.

In the case of `COCCN1C(=O)[C@@H]2CC[C@H]1CN(C(=O)Cc1c(F)cccc1Cl)C2`, the INHIBITION is reported as -107%. The result for `Cc1nn(C)c(NC(=O)C2SCCc3ccccc32)c1C` (centres undefined) reads 74%; that for `Cc1noc([C@@H]2CCO[C@@H]3CCN(Cc4cccs4)C[C@@H]32)n1`, 24.1%.

Take `CN1CCCCC1(C)C(=O)N1CCC(c2ccccn2)CC1` (centres undefined): the INHIBITION came to 19.825%. The result for `CN1CCOC(CNC(=O)Cc2coc(-c3ccccc3)n2)C1` (centres undefined) reads -33.9%; that for `Cc1cc(C)cc(-c2cccc(CC3(C(=O)O)CCOCC3)c2)c1`, 38.7%. In the case of `CCCn1c(C)cc(C(=O)CN2C(=O)c3ccccc3CS2(=O)=O)c1C`, the INHIBITION amounted to 31.8%.

Take `COc1cc(CN2CCCC2)ccc1Oc1ncccc1C(F)(F)F`: the INHIBITION is reported as 80.3%.

On to `O=C(c1ccc(O)cn1)N1CCOC(c2ccc(Cl)c(Cl)c2)C1` (centres undefined), for which the INHIBITION worked out at -19.2%. The same measure for `CCc1nccn1C1CCCN(C(=O)c2cnc3ccccc3n2)C1` (centres undefined): 29.2%; for `NC(=O)c1cccc(CCNCc2cnc(C3CCC3)s2)c1`: 82.5%; for `NC(=O)c1cn(CC2CCC2)c(C2CC2)n1`: -21.8%. Regarding `CC(C)CN1CCCC2(CCN(c3ccccn3)C2)C1` (centres undefined), the INHIBITION is recorded as 21.7%. The same measure for `Cc1cccc(C2(NC(=O)CCCn3cncn3)CCCC2)c1`: 57.3%; for `COc1cccc(CC(C)NC(=O)NC(C)C)c1` (centres undefined): 30.3%; for `CC(C)Cc1noc(CN2CCCN(C(=O)c3ccccc3Cl)CC2)n1`: 37.2%. The result for `Cn1ccnc1Sc1ncc(C(=O)N2CCCCC2)cc1Cl` reads 27.6%; that for `Cc1cnn(CC(C)NCc2csc(-c3cnn(C)c3)n2)c1` (centres undefined), 47.1%; that for `CC(C)Oc1ncnc2c1CCN(Cc1ccc(F)cc1)CC2`, 60.3%. For the compound `CC(C)(N)c1nc(C(F)F)cc(=O)[nH]1`, the INHIBITION came to -4.35%. For the compound `CC(C)Nc1nc2c(c(NC3CC3)n1)CN(C(=O)c1ccsc1)CC2`, the INHIBITION was 79.2%.

Turning to `Cc1nc(C(=O)N2CCCC(c3ccc4sc(N)nc4n3)C2)co1` (centres undefined), the INHIBITION is 5.56%. The result for `Cc1c(C(=O)N2CCCSCC2)nnn1-c1ccccc1Cl` reads 26%; that for `Cc1cccc(C(=O)Nc2cccc3c2CCCC3)n1`, -45.5%; that for `CCC(=O)N1CCCN(Cn2nc(C)c(Br)c2C)CC1`, 56.1%.

Consider `CCc1noc(C2CCCCN2C(=O)c2ccc3c(c2)OCO3)n1` (centres undefined), for which the INHIBITION is 7.66%. The same measure for `O=C(NCCC1=CCCCC1)NCc1nnc2n1CCC2`: 40.3%; for `c1cc(-c2cn3nccc3nc2C2CCCCC2)nc(N2CCCC2)n1`: 82.7%; for `Cc1ncsc1CN(C)Cc1cc2c(cc1OC(F)F)OCO2`: 34.9%. The same measure for `Cc1cccc(N2CC[C@@H]3CN(C(=O)c4ccco4)CCO[C@@H]3C2)n1`: 49.5%. The result for `CCNC(=O)CCCC(=O)N1CCc2cc(Cl)cc(Cl)c2C1` reads -4.52%. In the case of `c1nc(N2CCCCC2Cn2cncn2)c2sccc2n1` (centres undefined), the INHIBITION turned out to be 6.65%.

As to `O=C(NC[C@H]1OC[C@@H](NC2COC2)[C@@H]1O)C1CCCC1`, the INHIBITION amounted to 29%.

On to `CCn1cc(S(=O)(=O)N2CCCC3(CC=CNC3=O)C2)c(C)n1` (centres undefined), for which the INHIBITION is recorded as -42.9%.

With `Cc1nnc(NC(=O)CN2CCc3c(nc(C4CC4)n3C)C2)s1`, the INHIBITION stood at 14.4%.

For the compound `O=C(NC1CC1)[C@H]1C[C@@H]2CCN(CCc3ccccc3)C[C@H]2O1`, the INHIBITION was found to be 44.4%. The same measure for `Cc1ccc(NC2CCCN(C3Cc4ccccc4C3)C2)nn1` (centres undefined): 34.9%; for `O=C(NCc1cnc2n1CCN(Cc1nccs1)CC2)C1CCC1`: 30.3%. The result for `COc1cc(N2CCC3(CC2)CC(N2CCN(C)CC2)CO3)ncn1` (centres undefined) reads 26%; that for `Cc1cnn(CC2CCCCN2Cc2nc(C)c3ccccc3n2)c1` (centres undefined), 36.1%; that for `O=C1CSC(c2ccsc2)c2c(n(C3CCCC3)[nH]c2=O)N1` (centres undefined), 63.3%. The result for `COCCCN1CCCN(C(C)C(=O)Nc2cccc(I)c2)CC1` (centres undefined) reads 85.1%.
